Source: PubChem (Broad Institute)
Not all results are given here.
aSyn UTR act – Activators via SNCA 5'UTR binding, MLPCN; alpha-synuclein 5'UTR reporter, activators screen; activity score, % (tested at 7.5 µM), hits read low; 7.1% of 300,000 active; AID 1814; in the data active = activity score below about -60%
* hit, by the source's call.

SMILES | aSyn UTR act
COc1ccc(/C=C2\SC(=N)N(c3nccs3)C2=O)cc1OC | 64.9
Oc1ccccc1N=Nc1ccccc1O | 58.0
C(=N\Nc1nc2ccccc2[nH]1)/c1ccccc1 | -175.1*
COc1ccc(-c2cc(CS(=O)(=O)c3ccccc3)on2)cc1 | -158.0*
NC(=O)c1ccc(-n2nnnc2Oc2ccccc2C(=O)N2CCOCC2)cc1 | -107.6*
COc1ccc(NC(=O)c2cc3c(=O)n(C)c4ccccc4c3n2C)cc1Cl | -71.6*
CCc1ccc(NC(=O)N2CCCCCC2)cc1 | -123.6*
COc1cc(-c2cc(=O)c3c(O)c(OC)c(OC)c(O)c3o2)ccc1O | 87.3
CCc1ccc(NC(=S)NCc2ccccc2)cc1 | -89.9*
O=[N+]([O-])c1cccc(-c2nc(-c3ccccc3)no2)c1 | -133.9*
CC(=O)c1cccc(NC(=O)NCc2ccccn2)c1 | -166.9*
COC(=O)[C@H](Cc1ccccc1)NC(=O)c1cc(COc2c(F)cccc2F)on1 | -84.6*
N#Cc1c(-c2ccccc2)c(-c2ccccc2)nn(CC(=O)NNC(=O)Nc2ccccc2)c1=O | -91.8*
CCCCN(C)S(=O)(=O)c1ccc(C(=O)N(CCN(C)C)c2nc3ccc(C)cc3s2)cc1 | -74.4*
O=C(NCc1cccs1)Nc1ccc(Cl)cc1 | -98.5*
c1cc2c(cc1-c1csc(NNC3=NCCCCC3)n1)OCCO2 | -70.0*
Cc1ccc(NC(=O)c2cc(N(C)C)ccc2[P+](=O)O)cc1 | -154.5*
Cc1cccc(Nc2nnc(SCC(=O)Nc3ccccc3[N+](=O)[O-])s2)c1C | -90.5*
Cc1sc2nc3ccc(N4CCCC4)nn3c(=O)c2c1C | -170.8*
O=C(O)/C=C/C(=O)Nc1ccc2c(c1)C(=O)c1ccccc1C2=O | -64.8*
Cc1ccc(C(=O)/C=C/c2cn(CN3CCN(C)CC3)c3ccccc23)cc1 | -231.2*
CC(=O)Oc1ccc(Cl)cc1/C=C/c1ccc2ccccc2n1 | -258.5*
CC(=O)c1c(C)[nH]c(C(=O)OCc2ccccc2)c1C | -145.2*
CCC(=O)Oc1ccc(-c2cnc3ccccc3n2)cc1 | -99.3*
Cc1c(C(=O)Nc2ccc(N3CCOCC3)cc2)oc2ccccc12 | -166.2*
SMILES | aSyn UTR act
CCOc1cccc(C(=O)NC(=S)Nc2ccc(N3CCN(CC)CC3)cc2)c1 | -80.3*
CCNC(=O)COC(=O)c1[nH]c(C)c(C(=O)OC)c1C | -85.4*
O=C(Cn1cnc2c(cnn2-c2ccc(F)cc2)c1=O)NCc1ccco1 | -77.6*
O=c1c(-c2ccc(O)cc2)coc2cc(OC3OC(CO)C(O)C(O)C3O)ccc12 (stereo not given) | -82.2*
CCOC(=O)Oc1ccc2c(=O)c(Oc3cccc(C)c3)coc2c1 | -75.1*
N#C/C(=C\c1ccccc1[N+](=O)[O-])c1nc(C2CC2)cs1 | -263.8*
CCCCC(=O)N/C(N)=N/c1nc2ccccc2o1 | -206.2*
O=C(Nc1ccc(F)cc1F)c1noc2c1CCC2 | -169.0*
CC(CC(=O)NCc1ccccc1)C1CCCO1 (stereo not given) | -62.0*
OC(COc1ccc(CNCCc2ccc(C(F)(F)F)cc2)cc1)CN1CCCCC1 (stereo not given) | 82.2
CCc1ccc(/C=C2/C(=O)N(C)C(=S)N2CC(=O)OC)s1 | -81.2*
C=C(C)CSc1nnc(-c2cccc(Cl)c2)n1N | -84.9*
Cc1ccc(S(=O)(=O)N2CCCCC2)cc1NC(=O)c1ccc2ccccc2n1 | -121.9*
O=C(CC(=O)Nc1ccccc1)Nc1ccccc1 | -69.5*
CCOc1ccc(-c2nnc(SCC(=O)N3CCCC3)o2)cc1 | -101.3*
CCC1CCCCN1C(=O)c1cc(-c2ccc(Cl)c(Cl)c2)on1 (stereo not given) | -93.5*
O=C(Nc1ccc(F)cc1)c1c(Cl)nc2ccccn12 | -111.5*
CC(=O)Nc1ccc(Oc2nc(-c3ccccn3)nc3ccccc23)cc1 | -114.8*
CCOC(=O)C1(Cc2cccc(OC)c2)CCCN(C(=O)c2cc(C)oc2C)C1 (stereo not given) | -71.5*
CCc1ccc(C(=O)CCC2CCCCC2=O)cc1 (stereo not given) | -130.0*
O=C(N/N=C/c1ccccc1)c1[nH]ncc1Br | -118.2*
O=C(CSc1ccc(-c2nc3ccccc3[nH]2)cn1)Nc1ccc2c(c1)OCCO2 | -234.7*
N=c1c(S(=O)(=O)c2ccc(Br)cc2)cc2c(=O)n3ccccc3nc2n1C1CCCC1 | 49.9
Cc1ccc(NC(=O)Nc2ccc(Cl)cc2)c(Br)c1 | -154.9*
c1ccc(SCc2nc3ccccc3[nH]2)nc1 | -75.1*
SMILES | aSyn UTR act
O=C(Nc1nnc(-c2ccccc2Cl)o1)c1cccnc1 | -94.2*
COC(=O)c1cccc(NC(=O)C2COc3ccccc3O2)c1 (stereo not given) | -137.4*
COC(=O)c1ccc2nc(NC(=O)C(C)(C)C)sc2c1 | 59.9
Nc1c(-c2ccc(Cl)cc2)nnn1-c1ccccc1 | -158.8*
c1ccc(-c2noc(-c3cccc4ccccc34)n2)cc1 | -179.4*
O=C(Cc1ccccc1F)Nc1ccc2c(c1)CCC2 | -169.3*
CCOc1c(OC(C)=O)ccc(/C=C/c2ccc3cccc(OC(C)=O)c3n2)c1[N+](=O)[O-] | -378.3*
O=C(Nc1ccc2c(c1)OCO2)NC1(C(F)(F)F)Oc2ccccc2O1 | -96.2*
NCCOc1ccc(C23CC4CC(CC(C4)C2)C3)cc1 | 81.0
Cc1ccnc(NC(=O)c2cccc(OC(F)F)c2)n1 | -77.4*
Cc1ccc(OCC(=O)c2cc(C)n(C3CC3)c2C)c([N+](=O)[O-])n1 | -94.0*
Fc1cccc(/C=N/N=C/c2cccc(F)c2)c1 | -62.1*
CCOc1ccc(-c2nnc(-c3ccc(OC)cc3)o2)cc1 | -76.1*
C/C(=N/Nc1ccc([N+](=O)[O-])cc1)c1c[nH]c2ccccc12 | -171.2*
Cc1csc(=NC(=O)c2ccccc2)n1C | -126.0*
COc1ccccc1NC(=S)N/N=C/c1ccc(O)cc1 | -156.8*
S=C(Nc1ccccc1)Nc1ccc2cn[nH]c2c1 | -74.8*
Cc1ccnc(Nc2nc(-c3ccccc3)cs2)c1 | -155.4*
COc1ccc(/C(N)=N/OC(=O)c2cccs2)cc1OC | -185.8*
Cc1cc(/C=C(\C#N)C(=O)NC2CC2)c(C)[nH]1 | -144.8*
Cc1cccc(NC(=O)c2cnc3scc(C)n3c2=O)c1 | -181.0*
Cc1ccc(N=Nc2ccc(O)c3ncccc23)cc1C | 73.8
COc1ccc(NC(=O)OC(C)C)cc1 | -69.5*
Cc1ccnc(NC(=O)Nc2ccc(F)cc2)c1 | -85.9*
CCOC(=O)c1c(C)[nH]c(C(=O)OCCOc2ccccc2C)c1C | -132.3*
SMILES | aSyn UTR act
Cc1ccccc1C1=NC(c2ccc(F)cc2F)ON1 (stereo not given) | -90.0*
Cc1ccccc1CSc1ccc(-c2ccc3c(c2)OCO3)nn1 | -82.8*
COc1ccc(OC)c(-c2csc(NC(=O)c3ccc(F)cc3)n2)c1 | -201.7*
COc1ccc(N=C2S/C(=C\c3ccc(Cl)c([N+](=O)[O-])c3)C(=O)N2CCN(C)C)cc1 | 80.6
CCOc1ccc(NC(=O)Nc2ccc(Br)cn2)cc1 | -105.5*
Cn1ccnc1SCC(=O)Nc1ccc2nc(SCC(=O)NC3CC3)sc2c1 | -152.3*
O=C(N/N=C/C(Br)=C\c1ccccc1)c1ccco1 | -225.6*
Cc1ccc2sc(NC(=O)C3CC3)nc2c1C | -73.0*
Cc1cnc(NC(=O)CSc2nnc(-c3ccccc3)o2)s1 | -138.7*
O=[N+]([O-])c1cc(N=Nc2ccc3ccccc3c2)ccc1O | -104.5*
O=C(CCCc1ccccc1)Nc1cccnc1 | -81.6*
CCN(CCn1cccn1)Cc1cn[nH]c1-c1ccc(-c2ccccc2)cc1 | -66.9*
Cc1ccc(C)c2nc3sc(C(=O)N4CCOCC4)c(N)c3cc12 | -128.8*
